# IL-1B inflam inh: blocks inflammasome-driven IL-1 beta release. THP-1 LPS/ATP IL-1B secretion, AlphaLISA, 16 h; active compounds read low. activity change, % at 57.5 µM. hit rate 4.7% among 360,000. AID 743279; in the data active = activity change below about -50%; inconclusive = mostly about -30% to -49%
#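 THP-1 cells pretreated 1 hr with compounds (up to 57.5 uM final), then stimulated with LPS (250 ng/mL final) plus ATP (1.25 mM final); secreted IL-1B measured by AlphaLISA after 16 hr, decreased signal indicating inhibition.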
# TDP1 cell noCPT: qHTS for Inhibitors of human tyrosyl-DNA phosphodiesterase 1 (TDP1): qHTS in cells in absence of CPT. DT40 Tdp1-/- hTDP1 cells, no CPT, ATP luminescence, 48 h. hit rate 15% among 420,000. Potency, µM (doses to about 46.2 µM), for the others: at the highest dose activity change, negative = growth inhibition, hits mostly inhibitors; note: potency is the fitted concentration of half-maximal effect; nearly all actives have a fitted effect of over 55% in size
#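 DT40 Tdp1-/-;hTDP1 cells, no CPT (DMSO vehicle only), 400 cells/well; compounds pin-transferred; ≥48 hr, 37 °C; CellTiter-Glo 30 min RT dark, luminescence read.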
# ELG1 DNA repair: ELG1-dependent DNA repair inhibition | HEK293T ELG1-luciferase reporter, luminescence, 16 h; DNA damage induced by 5-fluorouridine | Potency, µM (series often up to 46.1 µM), for inactives: top-dose activity change, negative = inhibition, actives largely listed as inhibitors | hit rate 2.3% among 330,000 | AID 504467; note: potency is the fitted concentration of half-maximal effect; nearly all actives have a fitted effect of over 55% in size
#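 Luminescence from the luciferase reporter, measured 30 min after ONE-Glo reagent at room temperature, was the read-out. Beforehand, 2,000 cells per well were exposed for 16 hr at 37 °C to 5-fluorouridine together with compound or vehicle.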
# Giardia kill: Giardia lamblia killing; hit rate 0.15% among 340,000; AID 540267; activity change, % at 7.66 µM, hits read low; Giardia lamblia trophozoite viability; in the data active = activity change below about -80%; inconclusive = between about -30% and that limit;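 note: parasites exposed to compound for two days anaerobically before the ATP read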
#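 Media and compound were dispensed first, then trophozoites at 100 cells/well; plates sat 48 hrs at 37 deg C without oxygen before ATP luminescence reagent was added and read after 15-30 min at room temperature.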
# TDP1 cell CPT: DT40-hTDP1 cell growth loss with CPT. AID 686979. hit rate 12% among 420,000. Potency, µM (highest dose often 46.2 µM), inactives show top-dose activity change, negative = growth inhibition, actives largely listed as inhibitors. chicken DT40 Tdp1-/-;hTDP1 cells + 20 nM CPT, ATP luminescence, 48 h; note: potency is the fitted concentration of half-maximal effect; nearly all actives have a fitted effect of over 55% in size
#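 Cell growth measured by CellTiter-Glo luminescence after a minimum 48 h, 37 C compound exposure with 20 nM CPT in Tdp1-knockout DT40 cells stably expressing hTDP1, seeded 400/well; qHTS titration format.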
# TDP1 inh: blocks human tyrosyl-DNA phosphodiesterase 1 | recombinant TDP1, AlphaScreen DNA substrate cleavage | Potency, µM (series often up to 130 µM), for the others: top-dose activity change, negative = inhibition, most hits filed as inhibitors | hit rate 0.28% among 350,000; note: potency is the fitted concentration of half-maximal effect; nearly all actives have a fitted effect of over 40% in size
#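 Compounds were preincubated with Tdp1 (1 nM final) for 15 min at room temperature before substrate (15 nM final) started a 5 min reaction; beads (10 ug/ml final) were then added for 10 min before AlphaScreen detection.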
# ELG1 FLuc counter: luciferase inhibition in cell-free luciferin readout for ELG1 hits; Potency, µM (doses to about 46.1 µM), inactives show at the top dose activity change, negative = inhibition, hits mostly inhibitors; cell-free firefly luciferase luminescence counter-screen, ViewLux; shares compounds with ELG1 DNA repair; hit rate 3% among 350; note: potency is the fitted concentration of half-maximal effect
# ELG1 Luc conf: confirmation of human ELG1-dependent DNA repair inhibitors | shares compounds with ELG1 DNA repair | HEK293T ELG1-luciferase levels, luminescence; cells co-treated with 5-fluorouridine | Potency, µM (titrated, usually from 46.1 µM), inactives show top-dose activity change, negative = inhibition, most hits filed as inhibitors | hit rate 68% among 670; note: potency is the fitted concentration of half-maximal effect; nearly all actives have a fitted effect of over 55% in size
# Target sequence (Q96QE3 whole entry, looked up): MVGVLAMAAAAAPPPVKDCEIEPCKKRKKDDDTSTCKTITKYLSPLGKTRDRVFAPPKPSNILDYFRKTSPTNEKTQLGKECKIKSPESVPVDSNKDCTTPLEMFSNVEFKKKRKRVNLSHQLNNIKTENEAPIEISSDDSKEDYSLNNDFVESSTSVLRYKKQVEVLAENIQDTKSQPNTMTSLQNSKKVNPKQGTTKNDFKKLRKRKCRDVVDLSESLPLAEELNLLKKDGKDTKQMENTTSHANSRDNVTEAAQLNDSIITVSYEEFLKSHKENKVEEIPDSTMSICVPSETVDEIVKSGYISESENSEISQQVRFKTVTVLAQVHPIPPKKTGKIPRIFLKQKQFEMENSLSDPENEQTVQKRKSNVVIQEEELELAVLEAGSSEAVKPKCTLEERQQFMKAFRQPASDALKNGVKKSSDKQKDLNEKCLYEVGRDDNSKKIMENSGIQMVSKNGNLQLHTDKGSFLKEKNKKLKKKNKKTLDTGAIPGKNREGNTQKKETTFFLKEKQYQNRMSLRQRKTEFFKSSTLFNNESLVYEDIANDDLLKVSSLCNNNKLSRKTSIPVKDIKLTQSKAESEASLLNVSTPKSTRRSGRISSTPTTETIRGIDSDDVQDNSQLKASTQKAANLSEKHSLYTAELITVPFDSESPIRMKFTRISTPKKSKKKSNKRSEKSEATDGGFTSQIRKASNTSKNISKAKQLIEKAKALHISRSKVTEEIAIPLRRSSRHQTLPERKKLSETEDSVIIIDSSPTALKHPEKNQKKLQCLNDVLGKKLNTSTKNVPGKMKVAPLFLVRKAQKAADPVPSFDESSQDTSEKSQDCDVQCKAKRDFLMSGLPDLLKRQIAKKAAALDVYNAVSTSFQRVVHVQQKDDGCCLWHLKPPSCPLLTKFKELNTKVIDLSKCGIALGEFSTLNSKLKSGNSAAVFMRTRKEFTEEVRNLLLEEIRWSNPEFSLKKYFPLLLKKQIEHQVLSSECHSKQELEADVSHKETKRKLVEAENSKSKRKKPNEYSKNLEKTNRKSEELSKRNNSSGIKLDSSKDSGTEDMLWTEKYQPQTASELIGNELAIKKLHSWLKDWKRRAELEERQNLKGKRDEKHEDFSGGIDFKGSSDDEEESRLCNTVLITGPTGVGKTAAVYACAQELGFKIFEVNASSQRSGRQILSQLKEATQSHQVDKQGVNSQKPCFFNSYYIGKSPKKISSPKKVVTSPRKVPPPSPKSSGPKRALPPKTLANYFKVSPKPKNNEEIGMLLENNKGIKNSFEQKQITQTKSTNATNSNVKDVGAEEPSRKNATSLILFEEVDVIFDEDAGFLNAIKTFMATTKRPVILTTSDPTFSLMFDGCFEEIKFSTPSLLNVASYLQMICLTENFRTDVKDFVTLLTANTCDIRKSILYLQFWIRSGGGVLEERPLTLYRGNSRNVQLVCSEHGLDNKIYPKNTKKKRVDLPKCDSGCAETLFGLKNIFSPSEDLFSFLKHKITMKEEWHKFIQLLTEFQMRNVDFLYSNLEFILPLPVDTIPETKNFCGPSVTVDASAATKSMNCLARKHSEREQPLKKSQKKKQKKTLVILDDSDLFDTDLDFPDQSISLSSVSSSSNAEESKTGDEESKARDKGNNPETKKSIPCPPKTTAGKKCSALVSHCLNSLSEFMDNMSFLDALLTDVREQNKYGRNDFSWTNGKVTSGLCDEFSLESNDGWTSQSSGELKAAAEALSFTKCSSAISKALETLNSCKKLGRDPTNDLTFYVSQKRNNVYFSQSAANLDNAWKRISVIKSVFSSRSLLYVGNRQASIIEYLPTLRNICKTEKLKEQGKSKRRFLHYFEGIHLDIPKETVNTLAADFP
# ELG1-Luc MMS: inhibits ELG1-dependent repair under MMS stimulation in HEK293T cells; hit rate 53% among 670; shares compounds with ELG1 DNA repair; HEK293T luciferase-tagged ELG1 level, MMS stimulated; AID 624249; Potency, µM (highest dose often 46.1 µM), for the others: top-dose activity change, negative = inhibition, hits mostly inhibitors; note: potency is the fitted concentration of half-maximal effect; nearly all actives have a fitted effect of over 60% in size
# ELG1 5-FU: confirmation of ELG1 repair inhibitors: viability with 5FU; Potency, µM (titrated, usually from 46.1 µM), inactives show at the top dose activity change, negative = viability loss, hits mostly cytotoxic; cell viability with 5-FU, ELG1-dependent repair; AID 624250; 670 tested, under 10 active; shares compounds with ELG1 DNA repair;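 note: ELG1-luc HEK293T cells cotreated with 5-fluorouridine at 10 µM final; potency is the fitted concentration of half-maximal effect; viability measured 16 h after compound addition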
# ELG1 MMS viab: confirmation of ELG1 repair inhibitors: viability with MMS; shares compounds with ELG1 DNA repair; Cell viability with MMS, ELG1-dependent DNA repair; Potency, µM (series often up to 46.1 µM), for the others: at the highest dose activity change, negative = viability loss, actives largely listed as cytotoxic; hit rate 33% among 670;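 note: ELG1-luc HEK293T cells co-treated with 10 µM MMS; potency is the fitted concentration of half-maximal effect; viability read 16 h after compound addition; nearly all actives have a fitted effect of over 60% in size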
# Cell viab unstim: unstimulated viability counter-screen for ELG1 repair hits. shares compounds with ELG1 DNA repair. cell viability counter-screen, unstimulated, luminescence. Potency, µM (titrated, usually from 45.9 µM), without a hit: at the highest dose activity change, negative = loss of viability, usual class: cytotoxic. hit rate 8% among 900;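 note: potency is the fitted concentration of half-maximal effect; compound exposure lasted 16 hours before reading; nearly all actives have a fitted effect of over 55% in size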
# FLuc enzyme: counter-screen for ELG1 repair inhibitors: firefly luciferase inhibition; shares compounds with ELG1 DNA repair; purified firefly luciferase, luminescence counter-screen; Potency, µM (series often up to 57.5 µM), for inactives: at the top dose activity, negative = inhibition, usual class: inhibitors; hit rate 10% among 350; note: potency is the fitted concentration of half-maximal effect
# An asterisk follows results filed as active; ? = inconclusive; · = no result shown; [ ] = remark or other dose. An excerpt weighted towards active compounds, which were near 19% of everything screened. Unless noted, calls come from the whole dose curve; as a rule, active = well fitted curve in the direction sought with a large enough effect; inconclusive = small, poorly fitted or top-dose-only effect, or another doubt; inactive = no such curve, though single readings can be large; an effect the other way counts as inactive or inconclusive. % is set by controls: 0 for no effect and ±100 for the full control effect.
SMILES,IL-1B inflam inh,TDP1 cell noCPT,ELG1 DNA repair,Giardia kill,TDP1 cell CPT,TDP1 inh,ELG1 Luc conf,ELG1-Luc MMS,ELG1 5-FU,ELG1 MMS viab,Cell viab unstim,others
CCN(CC)C(=O)CC(c1ccc(N(C)C)cc1)c1c(O)cc(OC)cc1OC (stereo not given),-20.8,-9.7%,0.0%,30.1,?,25.6%,·,·,·,·,·,
O=C1C(=Cc2ccc(F)cc2)Cc2ccccc21,9.6,?,·,·,?,·,·,·,·,·,·,
Fc1ccc(-c2noc3ncnc(NCc4ccc(Cl)cc4)c23)cc1,·,?,·,·,?,2.1%,·,·,·,·,·,
COc1ccc(-c2cn(Cc3ccc(C(=O)c4ccccc4)cc3)nn2)cc1,20.1,7.31µM*,?,22.7,2.06µM*,·,·,·,·,·,?,
CCOC(=O)c1sc2nc(CC(=O)OC)nc(NCc3ccco3)c2c1C,-2.3,?,?,31.8,?,6.9%,·,·,·,·,·,
C=CCN(C(=O)c1csnn1)C(C(=O)NCc1ccc(F)cc1)c1sccc1C (stereo not given),5.6,-28.0%,-4.6%,-14.7,?,5.3%[0.0935 µM],·,·,·,·,·,
Cc1cc(NC(=O)c2cnn3c(C(F)(F)F)cc(-c4ccccc4)nc23)no1,-69.4*,23.1µM*,7.31µM*,2.7,13µM*,2.2%,5µM*,?,10.0%,?,?,ELG1 FLuc counter=98.1%;FLuc enzyme=-4.0%
Cc1ccc(-n2ncc3c(=O)n(Cc4ccccc4C)cnc32)cc1C,·,?,·,·,-8.1%,0.0%,·,·,·,·,·,
COc1ccc(C(=O)N/N=C/c2cc(Br)ccc2O)cc1OC,123.5,3.26µM*,2.06µM*,0.2,2.31µM*,·,3.97µM*,12.5µM*,19.2%,15.8µM*,-12.9%,
CCc1ccccc1OCC(=O)Nc1cc(S(=O)(=O)N(CC)CC)ccc1N1CCOCC1,-0.4,16.4µM*,2.59µM*,4.8,20.6µM*,0.5%,4.45µM*,20.3%,?,-2.7%,?,
CCNC(=S)NNC(=O)C(c1ccccc1)c1ccccc1,16.5,-5.8%,-17.8%,14.6,1.1%,7.8%,·,·,·,·,·,
COc1cc(C(=O)Oc2ccccc2/C=N/NC(=O)c2ccc(C)c(Cl)c2)cc(OC)c1OC,44.3,0.92µM*,4.61µM*,-2.9,1.16µM*,-1.4%,2.81µM*,?,?,-11.1%,-9.8%,
COc1ccc(-n2c(C)c(C(C)=O)c3cc(O)ccc32)cc1,0.0,·,0.82µM*,-24.0,·,2.6%,0.889µM*,?,0.9%,?,7.6%,ELG1 FLuc counter=?;FLuc enzyme=0.1%
Cc1cc(C(=O)COC(=O)C2=COCCO2)c(C)n1-c1ccccc1,5.5,?,?,?,?,7.1%,·,·,·,·,?,ELG1 FLuc counter=11.2µM*;FLuc enzyme=0.092µM*
Cc1cc(C)c(C#N)c(SCC(=O)Nc2cc(C)on2)n1,0.0,-7.8%,?,-15.2,-7.0%,-0.2%,·,·,·,·,-4.2%,
CCOC(=O)C1CCN(S(=O)(=O)CCNC(=O)c2ccc3c(c2)OCO3)CC1,-1.0,6.3%,-2.1%,-12.1,-11.3%,1.9%,·,·,·,·,·,
COc1ccc(CCNc2nc(-c3cccnc3)nc3ccccc23)cc1OC,?,9.2µM*,2.59µM*,8.3,13µM*,10.0%,3.15µM*,12.6µM*,?,?,?,ELG1 FLuc counter=14.2%;FLuc enzyme=?
Cc1cc(NC(=O)c2cnn3c(C(F)F)cc(C4CC4)nc23)no1,-4.9,11.6µM*,-10.5%,-1.5,?,0.0%,?,-2.8%,-1.4%,-5.8%,-12.2%,ELG1 FLuc counter=0.8%;FLuc enzyme=-5.3%
COc1ccccc1Nc1nc(N2CCOCC2)nc(N2CCOCC2)n1,-9.1,?,1.64µM*,-0.9,?,1.2%,7.92µM*,1.7%,?,-2.1%,-7.9%,ELG1 FLuc counter=0.1%;FLuc enzyme=3.6%
Cc1ccccc1OCc1nc2ccccc2c(=O)n1/N=C/c1cn[nH]c1-c1ccccc1,-52.7*,20.6µM*,4.61µM*,-8.2,?,9.3%,7.06µM*,14.1µM*,?,?,?,ELG1 FLuc counter=-6.5%;FLuc enzyme=-17.9%
CC(C)(C)c1ccc(C(=O)N2CCC(C(=O)NC3CC3)CC2)cc1,19.1,-13.4%,?,2.1,-4.5%,·,·,·,·,·,·,
COc1ccc(-c2cnc(-c3cccnc3)o2)cc1,·,-7.7%[9.04 µM],·,·,-7.2%[9.04 µM],6.2%,·,·,·,·,2.8%,
COc1cc(C)c2c(=O)cc(-c3ccccc3)oc2c1,·,?,·,·,?,5.7%[56.1 µM],·,·,·,·,-6.4%,
O=c1cc(-c2ccccc2)oc2ccccc12,10.3,?,?,-25.3,?,7.6%,·,·,·,·,·,
COc1ccc(/C=C/C(=O)O/N=C(\N)c2ccccn2)cc1OC,1.7,-13.8%,?,-6.0,-9.1%,0.8%,·,·,·,·,-8.9%,
